Test results from PubChem BioAssay (NCATS).
Results filed as inconclusive are left out. The source made the active and inactive calls. Unless noted, no rule for the calls is given here.

Assays:
[1] = qHTS profiling of the MIPE4 collection as inhibitors of Plasmodium falciparum (3D7) proliferation (AID 743344);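 also: scaled between DMSO vehicle wells and 0.29 µM artemisinin as full inhibition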; conditions: P. falciparum 3D7 in erythrocytes, SYBR Green DNA fluorescence, 72 h; at 28.5 µM unless noted
Procedure, shortened: (§1)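 Parasite DNA was quantified by SYBR Green I fluorescence (ex 485, em 535 nm) after overnight lysis in saponin/Triton buffer at room temperature. Cultures at 0.3% parasitemia and 2.5% hematocrit were first exposed to compound for 72 h at 37 C; signals were normalised to artemisinin (0.29 uM) and vehicle wells.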

[2] = qHTS profiling of the MIPE4 collection as inhibitors of Plasmodium falciparum (DD2) proliferation (AID 743345); conditions: P. falciparum Dd2 in erythrocytes, SYBR Green DNA, 72 h; at 28.5 µM unless noted
Procedure, shortened: as §1

[3] = qHTS profiling of the MIPE4 collection as inhibitors of Plasmodium falciparum (DD2) proliferation (Rep 2) (AID 743346); conditions: P. falciparum Dd2 in erythrocytes, SYBR Green DNA, 72 h; at 28.5 µM unless noted
Procedure, shortened: as §1

[4] = qHTS profiling of the MIPE4 collection as inhibitors of Plasmodium falciparum (HB3) proliferation (AID 743347);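 also: plate controls were DMSO vehicle wells for no effect and artemisinin wells for full effect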; conditions: P. falciparum HB3 in erythrocytes, SYBR Green DNA, 72 h; at 28.5 µM unless noted
Procedure, shortened: as §1

[5] = High-throughput drug toxicity screening in the BPDCN cell line Gen2.2 (AID 1224824); conditions: Gen2.2 BPDCN cells; at 45.8 µM (top of the series) unless noted;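 also: cells exposed to compounds for 48 h before reading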
Procedure, shortened: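 Gen2.2, 500 cells/well, phenol red-free RPMI/10% FBS/Pen-Strep; 48 h cpd, 37 °C/5% CO2; CTG lum, 15 min RT. Norm: DMSO = 100%, bortezomib 9.2 uM final = 0%.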

[6] = High-throughput drug toxicity screening in the BPDCN cell line Cal-1 (AID 1224825); conditions: Cal-1 BPDCN cell viability, qHTS; at 45.8 µM (top of the series) unless noted
Procedure, shortened: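 CellTiter-Glo luminescence after 48 h compound exposure; percent activity scaled with DMSO as 100% and bortezomib (9.2 uM final) as 0%. Cal-1 cells seeded at 500/well in RPMI, 10% FBS, no phenol red.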

[7] = qHTS assay for measurement of the activity of small molecule inhibitors on Zika virus induced Caspase-3 activity in human iPSC derived neural progenitor cells (hNPCs) (AID 1224857; active = well fitted inhibition curve with a large enough effect; also: nearly all actives have a fitted effect of over 65% in size; also: potency is read from the fitted curve at half-maximal effect)
Procedure, shortened: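 Zika virus (2 FFU/cell) infection of human iPSC-derived NPCs, 6 h, following 1 h compound preincubation. Read-out: Caspase-Glo 3/7 luminescence.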

Cn1c2ccccc2c2c3c(c4c5ccccc5n(CCC#N)c4c21)CNC3=O
parasite growth, % of DMSO control [1]: 16%
parasite growth remaining, % of DMSO control (lower = more inhibition) [2]: 7.7%
parasite growth, % of control (lower = inhibition) [3]: 30.7%
growth, % of control [4]: 54.6%
cell viability, % of control (lower = more cytotoxic) [5]: 12.7%
viability (% of control) [6]: 15.7%
Potency [7]: inactive

COc1ccc(C(=O)CC2(O)C(=O)Nc3c(Cl)ccc(Cl)c32)cc1 (configuration not stated)
parasite growth remaining, % of DMSO control (lower = more inhibition) [2]: 85.7%
parasite growth, % of control (lower = inhibition) [3]: 75.9%
growth, % of control [4]: 62.1%
cell viability, % of control (lower = more cytotoxic) [5]: 26.7%
viability (% of control) [6]: 11.2%
Potency [7]: inactive

O=C(Nc1ncc(-c2cc(C(F)F)nn2-c2c(Cl)cccc2Cl)s1)C1CC1
parasite growth remaining, % of DMSO control (lower = more inhibition) [2]: 26.5%
parasite growth, % of control (lower = inhibition) [3]: 31.4%
growth, % of control [4]: 19.5%
cell viability, % of control (lower = more cytotoxic) [5]: 23.6%
viability (% of control) [6]: 9.09%
Potency [7]: inactive

Cc1c(NC(=O)OC[C@@H]2COCCN2)cn2ncnc(Nc3ccc4c(cnn4Cc4cccc(F)c4)c3)c12
parasite growth, % of DMSO control [1]: 5.88%
parasite growth remaining, % of DMSO control (lower = more inhibition) [2]: 11%
parasite growth, % of control (lower = inhibition) [3]: 24.7%
growth, % of control [4]: 11.2%
cell viability, % of control (lower = more cytotoxic) [5]: 285%
viability (% of control) [6]: 13.9%
Potency [7]: inactive

COc1cc(C(=O)N2CCC(N3CCN(C)CC3)CC2)ccc1Nc1ncc2c(n1)N(C)c1ccccc1C(=O)N2C
parasite growth, % of DMSO control [1]: 5.57%
parasite growth remaining, % of DMSO control (lower = more inhibition) [2]: 7.18%
parasite growth, % of control (lower = inhibition) [3]: 19.7%
growth, % of control [4]: 5.31%
cell viability, % of control (lower = more cytotoxic) [5]: 2.17%
viability (% of control) [6]: 3.29%
Potency [7]: inactive

Cc1cc(Nc2nc(N[C@@H](C)c3ccc(F)cc3)c(C#N)cc2F)n[nH]1
parasite growth, % of DMSO control [1]: 7.05%
parasite growth, % of control (lower = inhibition) [3]: 9.75%
growth, % of control [4]: 6.34%
cell viability, % of control (lower = more cytotoxic) [5]: 218%
viability (% of control) [6]: 12.6%
Potency [7]: inactive

CCCCCCCCCC(=O)N[C@@H](Cc1c[nH]c2ccccc12)C(=O)N[C@H](CC(N)=O)C(=O)N[C@@H](CC(=O)O)C(=O)N[C@@H]1C(=O)NCC(=O)N[C@@H](CCCN)C(=O)N[C@@H](CC(=O)O)C(=O)N[C@H](C)C(=O)N[C@@H](CC(=O)O)C(=O)NCC(=O)N[C@H](CO)C(=O)N[C@@H]([C@@H](C)CC(=O)O)C(=O)N[C@@H](CC(=O)c2ccccc2N)C(=O)O[C@@H]1C
parasite growth, % of DMSO control [1]: 409%
parasite growth remaining, % of DMSO control (lower = more inhibition) [2]: 96.7%
parasite growth, % of control (lower = inhibition) [3]: 108%
growth, % of control [4]: 299%
cell viability, % of control (lower = more cytotoxic) [5]: 128%
viability (% of control) [6]: 108%
Potency [7]: inactive

OCc1ccc(-c2ccc(-c3ccc(CO)s3)o2)s1
parasite growth, % of DMSO control [1]: 78.4%
parasite growth remaining, % of DMSO control (lower = more inhibition) [2]: 79.5%
parasite growth, % of control (lower = inhibition) [3]: 47.9%
growth, % of control [4]: 64.5%
cell viability, % of control (lower = more cytotoxic) [5]: 1.11%
viability (% of control) [6]: 1.47%
Potency [7]: 26.4 µM (active)

CN(C)Cc1c(C(=O)NCCOc2ccc(C(=O)NO)cc2)oc2ccccc12
parasite growth, % of DMSO control [1]: 5.24%
parasite growth remaining, % of DMSO control (lower = more inhibition) [2]: 7.04%
parasite growth, % of control (lower = inhibition) [3]: 7.09%
growth, % of control [4]: 6.43%
cell viability, % of control (lower = more cytotoxic) [5]: 38.7%
viability (% of control) [6]: 5.5%
Potency [7]: inactive

Cc1c(C)n(Cc2ccc(-c3ccccc3C(=O)O)cc2)c2ccc(C(=O)N[C@@H](C)c3ccc([N+](=O)[O-])cc3)cc12
parasite growth, % of DMSO control [1]: 25.4%
parasite growth, % of control (lower = inhibition) [3]: 20.8%
growth, % of control [4]: 7.19%
cell viability, % of control (lower = more cytotoxic) [5]: 21.6%
viability (% of control) [6]: 8.82%
Potency [7]: inactive

Cc1c(CN2CCN(S(C)(=O)=O)CC2)sc2c(N3CCOCC3)nc(-c3cnc(N)nc3)nc12
parasite growth, % of DMSO control [1]: 5.64%
parasite growth remaining, % of DMSO control (lower = more inhibition) [2]: 14.2%
parasite growth, % of control (lower = inhibition) [3]: 18.4%
growth, % of control [4]: 5.68%
cell viability, % of control (lower = more cytotoxic) [5]: 16.1%
viability (% of control) [6]: 19.3%
Potency [7]: inactive

Cc1ccc(NC(=O)C2(c3ccc4c(c3)OC(F)(F)O4)CC2)nc1-c1cccc(C(=O)O)c1
parasite growth, % of DMSO control [1]: 7.25%
parasite growth remaining, % of DMSO control (lower = more inhibition) [2]: 6.69%
parasite growth, % of control (lower = inhibition) [3]: 7.61%
growth, % of control [4]: 5.22%
cell viability, % of control (lower = more cytotoxic) [5]: 8.23%
viability (% of control) [6]: 6.82%
Potency [7]: inactive

CCCn1c(=O)c2[nH]c(-c3cnn(Cc4cccc(C(F)(F)F)c4)c3)nc2n(CC)c1=O
parasite growth, % of DMSO control [1]: 62.2%
parasite growth remaining, % of DMSO control (lower = more inhibition) [2]: 73.8%
parasite growth, % of control (lower = inhibition) [3]: 43.2%
growth, % of control [4]: 51.8%
cell viability, % of control (lower = more cytotoxic) [5]: 49.4%
viability (% of control) [6]: 107%
Potency [7]: inactive

CN1CCN(Cc2ccc(NC(=O)Nc3ccc(Oc4cc(NC(=O)C5CC5)ncn4)cc3)cc2C(F)(F)F)CC1
parasite growth, % of DMSO control [1]: 6%
parasite growth remaining, % of DMSO control (lower = more inhibition) [2]: 6.55%
parasite growth, % of control (lower = inhibition) [3]: 14.2%
growth, % of control [4]: 7.58%
cell viability, % of control (lower = more cytotoxic) [5]: 0.71%
viability (% of control) [6]: 0.746%
Potency [7]: inactive

COC(=O)Nc1ccc(-c2nc(N3CCOCC3)c3cnn(C4CCN(Cc5cccnc5)CC4)c3n2)cc1
parasite growth, % of DMSO control [1]: 5.62%
parasite growth, % of control (lower = inhibition) [3]: 9.27%
growth, % of control [4]: 4.59%
cell viability, % of control (lower = more cytotoxic) [5]: 4.27%
viability (% of control) [6]: 3.04%
Potency [7]: inactive

Cc1cc(N2CCOCC2)cc2[nH]c(-c3c(NC[C@@H](O)c4cccc(Cl)c4)cc[nH]c3=O)nc12
parasite growth, % of DMSO control [1]: 5.92%
parasite growth remaining, % of DMSO control (lower = more inhibition) [2]: 15.8%
parasite growth, % of control (lower = inhibition) [3]: 14%
growth, % of control [4]: 3.57%
cell viability, % of control (lower = more cytotoxic) [5]: 25%
viability (% of control) [6]: 3.1%
Potency [7]: inactive

CC(C)c1cc(C(=O)N2Cc3ccc(CN4CCN(C)CC4)cc3C2)c(O)cc1O
parasite growth, % of DMSO control [1]: 5.55%
parasite growth, % of control (lower = inhibition) [3]: 9.28%
growth, % of control [4]: 2.52%
cell viability, % of control (lower = more cytotoxic) [5]: 29.3%
viability (% of control) [6]: 15%
Potency [7]: inactive

NCC(=O)Nc1ccc(-n2nc(C(F)(F)F)cc2-c2ccc3c(ccc4ccccc43)c2)cc1
parasite growth remaining, % of DMSO control (lower = more inhibition) [2]: 8.46%
parasite growth, % of control (lower = inhibition) [3]: 12.2%
growth, % of control [4]: 4.19%
cell viability, % of control (lower = more cytotoxic) [5]: 1.18%
viability (% of control) [6]: 0.933%
Potency [7]: inactive

O=C(c1cncc(Br)c1)N1CCC(N2CCCC2)CC1
parasite growth, % of DMSO control [1]: 102%
parasite growth, % of control (lower = inhibition) [3]: 80.8%
growth, % of control [4]: 96.9%
cell viability, % of control (lower = more cytotoxic) [5]: 144%
viability (% of control) [6]: 126%
Potency [7]: inactive

COc1cccc(-c2ccc(NC(=O)C3=C(C(=O)O)CCC3)c(F)c2)c1
parasite growth, % of DMSO control [1]: 64.2%
parasite growth remaining, % of DMSO control (lower = more inhibition) [2]: 90.8%
parasite growth, % of control (lower = inhibition) [3]: 53%
growth, % of control [4]: 78.8%
cell viability, % of control (lower = more cytotoxic) [5]: 19%
viability (% of control) [6]: 4.11%
Potency [7]: 2.64 µM (active)

O=C(Cc1ccc(-c2ccc(OCCN3CCOCC3)cc2)cn1)NCc1ccccc1
parasite growth, % of DMSO control [1]: 20.6%
parasite growth remaining, % of DMSO control (lower = more inhibition) [2]: 20.2%
parasite growth, % of control (lower = inhibition) [3]: 27.1%
growth, % of control [4]: 11.9%
cell viability, % of control (lower = more cytotoxic) [5]: 49.1%
viability (% of control) [6]: 9.81%

CN(C)CC(C)(C)CNc1nn2c(-c3ccccc3)nnc2cc1C1CCC1
parasite growth, % of DMSO control [1]: 20%
parasite growth remaining, % of DMSO control (lower = more inhibition) [2]: 21.9%
parasite growth, % of control (lower = inhibition) [3]: 40.5%
growth, % of control [4]: 48.8%
cell viability, % of control (lower = more cytotoxic) [5]: 13.9%
viability (% of control) [6]: 3.65%

Nc1ccn([C@@H]2O[C@H](CO)[C@H](O)C2(F)F)c(=O)n1
parasite growth, % of DMSO control [1]: 19.5%
parasite growth remaining, % of DMSO control (lower = more inhibition) [2]: 10.3%
parasite growth, % of control (lower = inhibition) [3]: 8.03%
growth, % of control [4]: 42.2%
cell viability, % of control (lower = more cytotoxic) [5]: 144%
viability (% of control) [6]: 11.1%

C[C@]12CC[C@H](O)CC1=CCC1C2CC[C@]2(C)C(n3cnc4ccccc43)=CCC12 (some centres not stated)
parasite growth remaining, % of DMSO control (lower = more inhibition) [2]: 72.8%
parasite growth, % of control (lower = inhibition) [3]: 21.9%
growth, % of control [4]: 9.11%
cell viability, % of control (lower = more cytotoxic) [5]: 109%
viability (% of control) [6]: 91.9%
Potency [7]: inactive

CC(C)(O)c1cc2nc(-c3cnc(N)nc3)nc(N3CCOCC3)c2s1
parasite growth, % of DMSO control [1]: 10.6%
parasite growth remaining, % of DMSO control (lower = more inhibition) [2]: 10.4%
parasite growth, % of control (lower = inhibition) [3]: 10%
growth, % of control [4]: 2.52%
cell viability, % of control (lower = more cytotoxic) [5]: 33.5%
viability (% of control) [6]: 24%
